Reference: PubChem BioAssay AID1159580 (chemical genetic matrix, 2015)
In all, about 5,500 compounds went through this assay and about 2,000 (36%) were called active. Inconclusive results (about 18%) are left out. No stated cut-off is given here; in the data, active means normalized growth mostly below about 0.91 (no sharp cut-off); inconclusive means no clear call, values can overlap the other calls; inactive means mostly above about 0.92. The list shows a part of the results.

Test: chemical genetic growth profiling, strain panel (AID 1159580);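 further: tested at 20 µM; growth read once vehicle control cultures reached saturation at 30 °C; 1 = growth at the plate median or of vehicle wells; lower values mean less growth of the strain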
Settings: S. cerevisiae deletion strains, growth OD

Measured: normalized growth

N[C@H](C(=O)O)[C@H](O)C(=O)O
inactive: locus YAL013W, strain DEP1, hits give low values 0.972 | locus YAL040C, strain CLN3, hits give low values 0.965 | locus YCL061C, strain MRC1 (second series), hits give low values 0.994 | locus YDR150W, strain NUM1, hits give low values 1 | locus YDR363W, strain ESC2, hits give low values 0.987 | locus YER002W, strain NOP16, hits give low values 1 | locus YMR307W, strain GAS1, hits give low values 0.992 | locus YNL153C, strain GIM3, hits give low values 0.989 | locus YNL175C, strain NOP13, hits give low values 1.01 | locus YNL197C, strain WHI3, hits give low values 0.996 | locus YNL224C, strain SQS1, hits give low values 0.983 | locus YOR083W, strain WHI5 (second series), hits give low values 1.06 | locus YPL241C, strain CIN2, hits give low values 0.992
